In PubChem BioAssay AID1159580 (chemical genetic matrix, 2015):
About 2,000 (36%) of roughly 5,500 compounds were called active. About 18% were inconclusive and are not listed. Cut-off read from the data, not from the text of the source: active = normalized growth mostly below about 0.91 (no sharp cut-off); inconclusive = no clear call, values can overlap the other calls; inactive = mostly above about 0.92. Some of the results follow.

Assay: chemical genetic growth profiling, strain panel (AID 1159580);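 note: tested at 20 µM; growth read once vehicle control cultures reached saturation at 30 °C; 1 = growth at the plate median or of vehicle wells; lower values mean less growth of the strain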
Conditions: S. cerevisiae deletion strains, growth OD

Measured: normalized growth

NC(=O)c1ccccc1N1CCCCC1
inactive: locus YAL013W, strain DEP1, stronger effect = lower value 1.01 | locus YBR229C, strain ROT2, stronger effect = lower value 0.986 | locus YDL101C, strain DUN1, stronger effect = lower value 0.949 | locus YDR150W, strain NUM1, stronger effect = lower value 0.912 | locus YEL061C, strain CIN8, stronger effect = lower value 1.02 | locus YGR078C, strain PAC10, stronger effect = lower value 0.997 | locus YHR030C, strain SLT2, stronger effect = lower value 0.986 | locus YHR087W, strain rtc3, stronger effect = lower value 1.05 | locus YJL187C, strain SWE1, stronger effect = lower value 1.02 | locus YJR043C, strain POL32, stronger effect = lower value 0.99 | locus YJR075W, strain HOC1, stronger effect = lower value 0.965 | locus YKL190W, strain CNB1, stronger effect = lower value 1.01 | locus YLR039C, strain RIC1, stronger effect = lower value 1.02 | locus YLR058C, strain SHM2 (second series), stronger effect = lower value 1.02 | locus YLR085C, strain ARP6, stronger effect = lower value 1.06 | locus YLR262C, strain YPT6, stronger effect = lower value 1.02 | locus YML094W, strain GIM5, stronger effect = lower value 1.02 | locus YMR219W, strain ESC1, stronger effect = lower value 0.997 | locus YMR263W, strain SAP30, stronger effect = lower value 0.941 | locus YNL128W, strain TEP1, stronger effect = lower value 0.996 | locus YNL153C, strain GIM3, stronger effect = lower value 0.993 | locus YNL298W, strain CLA4 (second series), stronger effect = lower value 0.991 | locus YNL322C, strain KRE1, stronger effect = lower value 0.994 | locus YNR030W, strain Alg12, stronger effect = lower value 1 | locus YOL006C, strain TOP1, stronger effect = lower value 0.991 | locus YPL055C, strain LGE1, stronger effect = lower value 0.998 | locus YPL241C, strain CIN2, stronger effect = lower value 0.994 | locus YPR135W, strain CTF4, stronger effect = lower value 0.907
